Compound activity as filed in PubChem.
The list is not random: actives were taken first. Their share in the collection is about 1.8%.
Bfl-1 A1 inh: inhibitors of the anti-apoptotic protein A1, read as caspase activation. AID 2462. MEF A1-2A-BIM cells, Caspase-Glo 3/7 luminescence, 3 h; percent of clofoctol response, vehicle zero. 330,000 tested, 0.066% active. caspase activation, % (test concentration not listed);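 active means over half of replicate activation scores above 10%, or exactly half above 10 with the replicate mean above 10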
ARNT TACC3 PPI: disrupts binding between human ARNT and TACC3 | AlphaScreen His-ARNT PAS-B/GST-TACC3 binding, luminescence; TACC3 fragment carries E629A point mutation | 390,000 tested, 0.66% active | inhibition, % at 9.99 µM | Q9Y6A5;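 active means mean inhibition of replicates at least 50% and at least half of replicates each reaching 50%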;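 further: 0% = complete ARNT plus TACC3 wells and 100% = ARNT alone without TACC3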
AI-2 QS modul: modulates the Vibrio harveyi AI-2 quorum sensing system | Vibrio harveyi JMH597 AI-2 luminescence/OD600 ratio, 9 h; hits give low values; strain lacks LuxN and CqsS sensors; 0 = neutral-control median | 300,000 tested, 0.4% active | activity change, % at 7.5 µM; in the data active means activity change below about -75%, passing the limit was not always enough;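 further: luminescence divided by OD600 gain over 9 h not by final OD600 alone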
Mot1-301 SUMO: SUMOylation pathway inhibition by Mot1-301 growth rescue | S. cerevisiae Mot1-301 growth rescue, ATP luminescence, 38.5C; percent above DMSO median, 100 means doubled | growth rescue, % at 18.8 µM | 320,000 tested, 1% active | AID 2716;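 active means every valid replicate shows activation above 250% relative to neutral control wells; inactive means the rest, any valid replicate at or below 250%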;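 further: OY570 slx delta 5 strain wells were the positive control but not used for scaling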
aDG glyco act: increases alpha dystroglycan glycosylation; Pro5-aDG cells, alpha-DG glycosylation AlphaScreen (IIH6); 0% Pro5, 100% B10-LARGE cell signal; activation, % at 10 µM; 360,000 tested, 0.22% active; AID 624168;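 active means activation of at least 8% versus controls, or a plate z-score of at least 8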;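 further: Pro5 are CHO cells carrying HIG-tagged alpha-DG that lacks glycosylation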
Starred values were filed as active, the others as inactive; ? = inconclusive; nt = no result given; + = active, no number; ! = a repeat was not active.

SMILES | Bfl-1 A1 inh | ARNT TACC3 PPI | AI-2 QS modul | Mot1-301 SUMO | aDG glyco act
CC(C)OC(=O)CC(=O)CSc1nc(-c2ccc(F)cc2)cc(-c2ccccc2)c1C#N | 0 | -4 | 17 | 13 | 0
Cc1ccc(S(=O)(=O)Nc2cccc(Oc3cnccn3)c2)cc1 | 3 | -2 | 5 | -1 | 0
CCN(C1CCS(=O)(=O)C1)S(=O)(=O)c1ccc2ccccc2c1 (stereo unspecified) | 0 | -4 | 20 | 325* | 0
COc1ccc(/C=N/Nc2ccccn2)cc1O | -1 | 26* | 21 | 1 | 0
Cc1cccc2c(SCC(N)=O)nc(-c3ccccc3)nc12 | 0 | 0 | 10 | 119 | 0
Cc1c(C(=O)N/N=C/c2ccccn2)nnn1-c1nonc1N | 0 | 43* | 6 | -1 | 0
O=C(NCCCN1CCc2ccccc2C1)Nc1ccc(Br)cc1 | -1 | -1 | -15 | 0 | 0
CCn1ncc(Br)c1C(=O)Nc1ccccc1OC | 0 | -5 | 18 | 234 | 0
CCOc1ccc(C(=O)Cn2cnc3ccccc3c2=O)cc1 | -2 | -17 | 6 | -1 | 0
C[C@@H]1CN([C@H](C)CO)C(=O)c2cc(C#C[C@@H](C)O)cnc2O[C@@H]1CN(C)Cc1cncnc1 | nt | 39 | nt | nt | nt
O=C(NNc1ccc(-c2csnn2)cc1)c1cc(Cl)cc(Cl)c1 | 1 | nt | -14 | 283* | 0
COc1ccc(S(=O)(=O)Nc2ccc3c(c2)C(=O)N([C@@H](C)CO)C[C@H](C)[C@@H](CN(C)C(=O)c2ccccc2)OCCCC[C@@H](C)O3)cc1 | nt | -3 | nt | nt | nt
CCOC(=O)C1=C(C)NC(C)=C(C(=O)OCC)C1C(=O)OCC(=O)N1CCOCC1 | 0 | 2 | nt | -1 | 0
CCOC(=O)C(=NC1CCS(=O)(=O)C1)NNc1ccccc1Cl (stereo unspecified) | 0 | -2 | 11 | 165 | 0
CC1=C(C(=O)N2CCOCC2)CC(CC(=O)NCc2cccc3ccccc23)C(=O)N1Cc1ccccc1 (stereo unspecified) | nt | nt | nt | nt | 0
CC(=O)N(C)C[C@@H]1Oc2ncc(-c3cccc(C#N)c3)cc2C(=O)N([C@@H](C)CO)C[C@H]1C | nt | -3 | nt | nt | nt
O=C(NCCCN1CCOCC1)c1ccc(CS(=O)(=O)Cc2ccccc2Cl)o1 | 0 | + | 3 | -6 | 0
C/C(=N\NC(=O)C1CC1)c1ccccc1O | 0 | 29 | nt | 640* | 0
CC(C(=O)NCC1CCCO1)N1C(=O)C2C3CC(C(Br)C3Br)C2C1=O (stereo unspecified) | ? | -8 | 18 | 17 | 0
CCOc1ccc(N(CC(=O)NC2CCCC2)S(=O)(=O)c2ccccc2)cc1 | 0 | -9 | 13 | -6 | 0
CCC(=O)NC(=S)NNC(=O)c1ccc(O)cc1 | 1 | 75* | 7 | 12 | 0
CCOC(=O)C1CCN(C(=O)c2ccc(Cl)c(S(=O)(=O)N3CCOCC3)c2)CC1 | nt | 5 | 25 | nt | 0
O=C(Nc1ccccc1Br)c1cccc2ccccc12 | 0 | nt | 14 | 35 | 0
CCOc1ccccc1C(=O)N/N=C/c1cccc2cccnc12 | 0 | 72* | 18 | 13 | 0
O=C(/C=C/c1cccs1)NC(=S)Nc1ccccc1 | 0 | -2 | -77* | 29 | 0
SMILES | Bfl-1 A1 inh | ARNT TACC3 PPI | AI-2 QS modul | Mot1-301 SUMO | aDG glyco act
Cc1ccc2nc(-c3ccccn3)c(Nc3ccccc3C)n2c1 | 1 | 64* | 36 | 4 | 2
CCc1nnc(NS(=O)(=O)c2ccc(NC(=O)c3ccco3)cc2)s1 | 0 | nt | 25 | 83 | 0
Nc1ccc(OCc2ccccc2)cc1[N+](=O)[O-] | nt | 2 | nt | nt | -1
CC(=O)c1ccc(N(C(=O)CNC(=O)c2ccco2)C(C(=O)NC2CCCC2)c2ccc(C)o2)cc1 (stereo unspecified) | 0 | 2 | 14 | 1 | 0
COc1cccc(C(=O)Nc2nnc(-c3ccc(F)cc3)o2)c1 | 0 | 17 | -88* | -2 | 0
CCC1CC(C(=O)Nc2ccccc2)C(=O)O1 (stereo unspecified) | 0 | -3 | 20 | 301* | 0
CCC(=O)OCCNc1cc(Sc2nc3ccccc3s2)c2nonc2c1[N+](=O)[O-] | 3 | 9 | 5 | 143 | 0
Cc1cc(-c2ccc(C)c(S(=O)(=O)N3CC(=O)Nc4ccccc43)c2)on1 | 0 | -1 | 10 | 4 | 0
CC1(C)SC(=S)N(/N=C/c2cccnc2)C1N(O)C(=O)Nc1ccccc1 (stereo unspecified) | 1 | -12 | 6 | 18 | 0
CCn1nc(NS(=O)(=O)c2ccc(NC(C)=O)cc2)c2cc3ccccc3nc21 | 1 | -5 | 3 | -8 | 0
O=C(CCn1c(=O)[nH]c2ccsc2c1=O)NCc1ccc(F)cc1 | 0 | -4 | 10 | 451* | 0
Cc1nc2ccccc2c(=O)n1CCCN1CCOCC1 | 0 | 0 | nt | -12 | 0
COc1ccccc1C#Cc1ccc([C@H]2[C@H](CO)N3CCCCN(CCC(F)(F)F)C[C@@H]23)cc1 | nt | 14 | nt | nt | nt
C/C(=N\NC(=O)c1ccc(Cl)c(Cl)c1)c1ccccn1 | -2 | nt | 9 | -11 | 0
O=C(CCCCn1c(=O)c2ccccc2n(Cc2ccc(F)cc2)c1=O)NCc1ccco1 | 0 | 0 | nt | -10 | 0
CCSC1=NC(C)(C)C=C(/C=C/c2ccc(Cl)cc2Cl)N1 | 0 | 45* | 18 | 4 | 2
O=C(N[C@@H]1CC[C@H](CCNS(=O)(=O)c2cccc(Cl)c2)O[C@@H]1CO)c1ccccc1 | nt | -9 | nt | nt | nt
COc1ccc(F)c(CN2CCC(n3nccc3NC(=O)CCCc3ccccc3)CC2)c1 | 0 | 0 | -95* | -9 | 0
O=C(NNC(=S)NC(=O)c1cccnc1)c1ccc(Cl)cc1 | 0 | -10 | -93* | -4 | 0
O=C(NC(=S)N1CCCCC1)c1cccnc1 | 1 | -2 | 13 | 344* | 0
C[C@@H]1CN([C@H](C)CO)C(=O)c2cccc(NC(=O)c3ccc(-c4nccs4)cc3)c2O[C@H]1CN(C)C(=O)Nc1ccccc1 | nt | 19* | nt | nt | nt
CSc1ccc2c(c1)N(CCC1CCCCN1C)c1ccccc1S2 (stereo unspecified) | 0 | 58*! | 18 | -3 | 0
OCCCNc1nc(-c2ccccc2)c2cc(Br)ccc2n1 | -1 | -11 | 18 | 826* | 0
O=[N+]([O-])c1ccc(O)c(/C=N/Nc2nc3ccccc3[nH]2)c1 | -2 | 83* | -29 | 6 | 1
CCOc1ccc(OCCSc2ccc(S(=O)(=O)N3CCN(C)CC3)cn2)cc1 | 2 | nt | nt | 295* | 0
S=C(NCCc1ccccc1)Nc1cccc2cnccc12 | 0 | 15 | 27 | nt | 9.0*
COc1ccccc1NC(=O)CSc1nc(N)c(C#N)cc1C#N | 0 | nt | 11 | -4 | 0
O=C(N/N=C/c1ccccn1)C(=O)N1CCCCCC1 | 1 | 53* | 6 | 175 | 0
Cc1noc(C)c1S(=O)(=O)Nc1ccc2c(c1)C(=O)N([C@H](C)CO)C[C@H](C)[C@H](CN(C)Cc1ccncc1)OCCCC[C@H](C)O2 | nt | -9 | nt | nt | nt
